# Publication PMC4336329 (PLoS ONE, 2015)
# Hit rate of the full screen: of about 310,000 compounds, about 14,000 (4.5%) showed an effect of 50% or more. The effect is printed as a negative number. Many of the other results were omitted from the sample, so strong results are more common in it than they were.
# Molecular target: human ether-à-go-go-related gene (hERG) potassium channel (human, UniProt Q12809)
# Experiment: primary screen, population patch clamp on CHO cells stably expressing hERG; higher = less effect of the substance
# 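Further: peak tail current of the secondary pulse compared with the same well before compound.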
# Sequence of human ether-à-go-go-related gene (hERG) potassium channel (Q12809 whole entry, looked up): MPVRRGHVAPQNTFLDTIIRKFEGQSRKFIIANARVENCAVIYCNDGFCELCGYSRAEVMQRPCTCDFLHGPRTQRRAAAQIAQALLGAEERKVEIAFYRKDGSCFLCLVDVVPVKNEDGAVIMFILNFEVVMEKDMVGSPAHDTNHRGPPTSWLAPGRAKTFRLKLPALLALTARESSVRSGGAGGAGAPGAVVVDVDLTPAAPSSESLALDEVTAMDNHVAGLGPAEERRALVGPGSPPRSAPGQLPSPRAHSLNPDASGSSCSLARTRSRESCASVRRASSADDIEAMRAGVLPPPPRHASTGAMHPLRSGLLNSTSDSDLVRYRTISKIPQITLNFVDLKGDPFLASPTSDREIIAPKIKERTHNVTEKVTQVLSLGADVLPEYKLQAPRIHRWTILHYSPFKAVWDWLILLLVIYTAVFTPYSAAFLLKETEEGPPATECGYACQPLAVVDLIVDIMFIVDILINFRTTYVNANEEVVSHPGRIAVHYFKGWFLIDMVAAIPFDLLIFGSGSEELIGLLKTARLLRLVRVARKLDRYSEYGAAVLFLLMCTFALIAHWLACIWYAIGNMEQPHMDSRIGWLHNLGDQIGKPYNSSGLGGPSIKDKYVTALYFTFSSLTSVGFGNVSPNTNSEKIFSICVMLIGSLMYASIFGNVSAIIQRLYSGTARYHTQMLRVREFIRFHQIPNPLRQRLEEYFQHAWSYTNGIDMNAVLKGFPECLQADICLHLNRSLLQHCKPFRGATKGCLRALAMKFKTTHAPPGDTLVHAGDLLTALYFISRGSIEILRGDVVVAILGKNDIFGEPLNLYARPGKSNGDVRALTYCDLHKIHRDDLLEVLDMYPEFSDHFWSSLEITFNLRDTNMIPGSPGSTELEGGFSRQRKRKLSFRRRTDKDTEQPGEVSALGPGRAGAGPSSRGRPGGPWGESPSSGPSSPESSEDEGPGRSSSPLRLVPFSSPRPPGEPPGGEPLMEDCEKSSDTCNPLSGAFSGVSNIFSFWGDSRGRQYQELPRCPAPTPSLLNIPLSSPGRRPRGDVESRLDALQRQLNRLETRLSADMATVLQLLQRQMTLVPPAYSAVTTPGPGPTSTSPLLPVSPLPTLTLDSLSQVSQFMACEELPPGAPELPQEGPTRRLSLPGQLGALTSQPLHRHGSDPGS
row,SMILES,"hERG current change (%, negative = inhibition) at 10uM [%]"
1,CCS(=O)(=O)NC(C)C(c1cccs1)N1CCN(c2ccc(OC)cc2)CC1 (stereo not shown),-7.31
2,Cc1cccc(NC(=O)Nc2cc(C)on2)c1,9.14
3,COc1ccc(C(NC(=O)c2cccnc2)c2cc(Cl)c3cccnc3c2O)cc1OC (stereo not shown),10.5
4,O=C(/C=C/c1ccc(Cl)cc1Cl)N1CCN(c2ccccc2[N+](=O)[O-])CC1,-72.7
5,O=C(Oc1c(Br)cc(C(=S)N2CCOCC2)cc1Br)c1ccc(Cl)cc1,11.3
6,O=C(CCn1cccc1)NC1CCCc2ccccc21 (stereo not shown),4.95
7,CCOC(=O)C1CCCN(C(=O)c2cc(Nc3ccc(OC)cc3)nc3ccccc23)C1 (stereo not shown),-15
8,O=C(NC1CC1)C1=C[C@H](c2ccc(C(F)(F)F)cc2)C[C@H](OCc2ccc(CO)cc2)O1,-42.7
9,CCOc1ccc(/C=N/NC(=O)c2ccccc2C)cc1CN1CC2CC(C1)c1cccc(=O)n1C2 (stereo not shown),-26.8
10,O=C(c1ccc(CNS(=O)(=O)c2ccccc2)cc1)N1CCN(c2ccccn2)CC1,-28.5
11,O=C(O)CCCCC1SCC2NC(=O)NC21 (stereo not shown),3.46
12,Cc1ccc2c(Cl)cc(Cl)c(OCC(=O)N3CCOCC3)c2n1,-8.28
13,CCN(Cc1nc2cc(Cl)ccc2c(=O)[nH]1)C(=O)c1cccc(OCc2c(C)noc2C)c1,-57.4
14,COc1cccc(C(=O)NNC(=O)c2ccc3ccccc3c2O)c1,7.66
15,CC(=O)NS(=O)(=O)c1cccnc1Nc1ccc(Cl)c(Cl)c1,16.1
16,CC(OC(=O)C1CCCC1)C(=O)Nc1ncc(Cl)cc1Cl (stereo not shown),-2.36
17,NS(=O)(=O)c1ccc(NC(=O)c2c(Cl)cccc2Cl)cc1,9.38
18,Cc1c(NC(=O)C(C)Sc2ccccc2)c(=O)n(-c2ccccc2)n1C (stereo not shown),-1.92
19,CC(C)(C)c1ccc(/C=C(\c2nc3ccccc3[nH]2)S(=O)(=O)c2ccccc2)cc1,0.84
20,COc1ccc(C(=O)NC2CC2)cc1OC1CCN(C(C)CSC)CC1 (stereo not shown),-75.4
21,CN(Cc1cnccn1)C(=O)C1CCC(=O)N(CCc2ccc(Cl)cc2)C1 (stereo not shown),-67.9
22,Cc1onc(-c2c(F)cccc2Cl)c1C(=O)N1CCCc2ccccc21,-21.5
